Results from ChEMBL document CHEMBL3988442, “University of Dundee, Small-Polar-MMV Screening Library” (2021).

target: T1, Aspartate--tRNA(Asp/Asn) ligase (Mycobacterium tuberculosis (strain ATCC 25618 / H37Rv)) (UniProt P9WFW3); assay: Assay for Asp RNA synthetase-1 from Mycobacterium tuberculosis; format: functional; design: scale not given: direction of the effect not stated beside the values; conditions: 30 µM; further: in the data most compounds retested in dose-response had high values
T1 sequence (whole entry): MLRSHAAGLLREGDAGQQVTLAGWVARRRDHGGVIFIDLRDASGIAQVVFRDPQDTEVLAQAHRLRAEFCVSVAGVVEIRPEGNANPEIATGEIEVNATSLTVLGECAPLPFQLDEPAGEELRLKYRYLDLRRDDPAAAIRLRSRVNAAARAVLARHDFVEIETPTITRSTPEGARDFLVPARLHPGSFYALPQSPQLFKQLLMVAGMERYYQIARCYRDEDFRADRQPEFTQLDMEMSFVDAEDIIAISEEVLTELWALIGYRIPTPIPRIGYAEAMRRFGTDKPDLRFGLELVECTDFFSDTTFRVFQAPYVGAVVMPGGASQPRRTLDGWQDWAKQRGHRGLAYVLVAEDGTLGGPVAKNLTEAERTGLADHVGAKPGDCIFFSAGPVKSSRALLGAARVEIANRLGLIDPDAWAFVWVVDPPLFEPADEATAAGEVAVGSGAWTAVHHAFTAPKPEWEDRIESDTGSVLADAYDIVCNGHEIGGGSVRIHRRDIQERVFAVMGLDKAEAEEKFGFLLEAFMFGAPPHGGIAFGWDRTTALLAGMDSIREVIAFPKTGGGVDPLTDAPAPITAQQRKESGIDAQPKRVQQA

Compared with `O=C(Cn1cccn1)NCC1(c2ccccc2)CC1`, `O=C(CCc1ccsc1)NCC1CCN(c2ccccc2)C1` (stereo not given) is higher in Percent Effect: -2.68% for the first, 0.529% for the second.

Compared with `Cc1nnc(SCC(=O)N2CCC3(CC2)c2ccccc2CC3O)o1` (stereo not given), `Cc1nc2ccnn2c(C)c1CCC(=O)N1CCN(C2CC2)CC1` is lower in Percent Effect: 4.4% for the first, 3.26% for the second.

Going from `COc1cc(CNC(=O)NCc2c(C)cc(C)[nH]c2=O)ccc1C` to `COc1c(CNCCNC(=O)c2ccc(C)cc2)c(C)nn1C`, the Percent Effect falls from -3.59% to -4.08%.

Compared with `CN(Cc1ccccc1)CC(O)Cn1cnc2c(cnn2C)c1=O` (stereo not given), `CCn1c(Nc2ccccc2OC)nc2c(C)nn(C)c2c1=O` is lower in Percent Effect: -0.522% for the first, -3.4% for the second.

First: COc1ccc(CNC(=O)NC2CCC(O)CC2)c(C(F)(F)F)c1 (stereo not given)
Second: COc1ccc2c(c1)CCN(CCC(=O)O)CC2
The Percent Effect of the first is lower: 2.84% for the first, 3.94% for the second.

Going from `COc1ccnc(N2CCN(C(=O)c3csc(C(C)C)n3)CC2)n1` to `CCn1ccnc1CN1CCCN(C(=O)c2cccn2C)CC1`, the Percent Effect rises from -5.15% to -3.17%.

First: Cc1ncnc2c1CCN(c1cc(C(F)(F)F)ncn1)CC2
Second: Cc1nc(N2CCCCC2)ncc1-c1cc(O)[nH]n1
The Percent Effect of the first is higher: 3.84% for the first, -0.348% for the second.

Compared with `CS(=O)(=O)NCc1n[nH]c2c1CCN(C(=O)c1ccsc1)C2`, `O=C(NCC1OCCc2cn(CC3CC3)nc21)c1ccsc1` (stereo not given) is lower in Percent Effect: 9.64% for the first, -3.57% for the second.

Compared with `Clc1ccc2cccnc2c1CN1CCCC(Cn2cncn2)C1` (stereo not given), `Cc1[nH]c(=O)[nH]c(=O)c1CN1CCCC(CCc2ccccc2)C1` (stereo not given) is higher in Percent Effect: -1.86% for the first, -0.814% for the second.

First: CC(C)NC(=O)C1CN(C(=O)c2ccc(F)cc2)CC12CCOCC2 (stereo not given)
Second: Cc1ccc(C(NC(=O)CC2CCN(C(C)C)CC2)C(=O)O)cc1 (stereo not given)
The Percent Effect of the first is higher: 0.581% for the first, -0.279% for the second.

Compared with `CN(Cc1nc(-c2ccco2)no1)C1CCCN(c2cccnn2)C1` (stereo not given), `Cc1ccc(N2CCCC(NCc3nc(C)c(C)o3)C2)nn1` (stereo not given) is higher in Percent Effect: -3.2% for the first, -0.975% for the second.

Compared with `Cc1ccsc1CN(Cc1ccccn1)CC(C)C`, `Cc1nn(C)c(N(C)C)c1CNCc1ccccc1CN(C)C` is lower in Percent Effect: -2.01% for the first, -4.76% for the second.

First: Cn1ccnc1CN1CCN(CC(O)c2ccc(F)c(F)c2)CC1 (stereo not given)
Second: COc1ccc(CN2CCCC(Nc3cccc(F)c3)C2)cc1O (stereo not given)
The Percent Effect of the first is lower: 1.33% for the first, 5.06% for the second.

First: CC(=O)N1CCCC(c2cnc(-c3c(C)nn(C)c3C)cn2)C1 (stereo not given)
Second: CCOCCN1CCCC(c2cc(C(N)=O)[nH]n2)C1 (stereo not given)
The Percent Effect of the first is lower: -3.49% for the first, -2.28% for the second.

First: CCC1c2ccsc2CCN1C(=O)NCc1cc[nH]n1 (stereo not given)
Second: O=C1CC(c2ccccc2)c2snc(C(=O)O)c2N1 (stereo not given)
The Percent Effect of the first is higher: -1.83% for the first, -6.76% for the second.

Going from `O=C1CC2(CCN(CC3CC3)C2)CN1c1ccc2c(c1)OCO2` (stereo not given) to `O=C(c1cnccn1)N1CCOCC2(CCN(C3CCOCC3)C2)C1` (stereo not given), the Percent Effect falls from 14.6% to 3.28%.

First: Fc1cnc(N2CCOC3(CCN(Cc4ccsc4)CC3)C2)nc1
Second: CC(=O)Nc1ccc(-n2ccc3nc(N4CCCC4)ncc3c2=O)cc1
The Percent Effect of the first is higher: 14.1% for the first, 4.09% for the second.

First: COc1ccc(CC(=O)N2C[C@@H]3COC[C@]3(CN(C)C)C2)cc1
Second: COc1ccc(CNC(=O)C2(C#N)CCCC2)cc1
The Percent Effect of the first is lower: -5.29% for the first, 2.12% for the second.

Compared with `CC1=N[C@@]2(CC[C@@H]3CN(CC(=O)N(C)C)C[C@@H]32)C(=O)N1CC(C)C`, `CCc1noc(C(C)N(C)CC(=O)Nc2c(C)cccc2C)n1` (stereo not given) is lower in Percent Effect: -0.203% for the first, -10.4% for the second.

Compared with `COc1ccc(C(C)=O)c(OCC(=O)NC(C)c2ccc(F)cc2)c1` (stereo not given), `O=C(Cn1c(=O)n(Cc2ccco2)c2ncccc21)Nc1ccccn1` is higher in Percent Effect: -4.39% for the first, 8.2% for the second.

target: Shiga toxin 2 (Escherichia coli O157:H7) (UniProt P09385+P09386); assay: E. coli 0.157:H7 Shiga Toxin SOP - stx2 screening assay; format: functional; design: scale not given: direction of the effect not stated beside the values; conditions: 30 µM

Compared with `O=C(Cn1cccn1)NCC1(c2ccccc2)CC1`, `O=C(CCc1ccsc1)NCC1CCN(c2ccccc2)C1` (stereo not given) is lower in Percent Effect: 16.1% for the first, -12.3% for the second.

First: Cc1nnc(SCC(=O)N2CCC3(CC2)c2ccccc2CC3O)o1 (stereo not given)
Second: Cc1nc2ccnn2c(C)c1CCC(=O)N1CCN(C2CC2)CC1
The Percent Effect of the first is lower: -18.7% for the first, 33% for the second.

Compared with `COc1cc(CNC(=O)NCc2c(C)cc(C)[nH]c2=O)ccc1C`, `COc1c(CNCCNC(=O)c2ccc(C)cc2)c(C)nn1C` is lower in Percent Effect: -4.18% for the first, -32.3% for the second.

First: CN(Cc1ccccc1)CC(O)Cn1cnc2c(cnn2C)c1=O (stereo not given)
Second: CCn1c(Nc2ccccc2OC)nc2c(C)nn(C)c2c1=O
The Percent Effect of the first is higher: -8.29% for the first, -16.8% for the second.

Going from `COc1ccc(CNC(=O)NC2CCC(O)CC2)c(C(F)(F)F)c1` (stereo not given) to `COc1ccc2c(c1)CCN(CCC(=O)O)CC2`, the Percent Effect falls from 3.3% to -33.8%.

Compared with `COc1ccnc(N2CCN(C(=O)c3csc(C(C)C)n3)CC2)n1`, `CCn1ccnc1CN1CCCN(C(=O)c2cccn2C)CC1` is higher in Percent Effect: -4.83% for the first, 5.64% for the second.

Going from `Cc1ncnc2c1CCN(c1cc(C(F)(F)F)ncn1)CC2` to `Cc1nc(N2CCCCC2)ncc1-c1cc(O)[nH]n1`, the Percent Effect falls from 6.49% to -1.17%.

Going from `CS(=O)(=O)NCc1n[nH]c2c1CCN(C(=O)c1ccsc1)C2` to `O=C(NCC1OCCc2cn(CC3CC3)nc21)c1ccsc1` (stereo not given), the Percent Effect falls from -7.46% to -12.1%.

Going from `Clc1ccc2cccnc2c1CN1CCCC(Cn2cncn2)C1` (stereo not given) to `Cc1[nH]c(=O)[nH]c(=O)c1CN1CCCC(CCc2ccccc2)C1` (stereo not given), the Percent Effect rises from -6.27% to -2.29%.

Going from `CC(C)NC(=O)C1CN(C(=O)c2ccc(F)cc2)CC12CCOCC2` (stereo not given) to `Cc1ccc(C(NC(=O)CC2CCN(C(C)C)CC2)C(=O)O)cc1` (stereo not given), the Percent Effect rises from -56% to 10.7%.

Going from `CN(Cc1nc(-c2ccco2)no1)C1CCCN(c2cccnn2)C1` (stereo not given) to `Cc1ccc(N2CCCC(NCc3nc(C)c(C)o3)C2)nn1` (stereo not given), the Percent Effect rises from -26.8% to -14.9%.

Going from `Cc1ccsc1CN(Cc1ccccn1)CC(C)C` to `Cc1nn(C)c(N(C)C)c1CNCc1ccccc1CN(C)C`, the Percent Effect falls from -3.58% to -24.6%.

Going from `Cn1ccnc1CN1CCN(CC(O)c2ccc(F)c(F)c2)CC1` (stereo not given) to `COc1ccc(CN2CCCC(Nc3cccc(F)c3)C2)cc1O` (stereo not given), the Percent Effect rises from -1.4% to 5.84%.

First: CC(=O)N1CCCC(c2cnc(-c3c(C)nn(C)c3C)cn2)C1 (stereo not given)
Second: CCOCCN1CCCC(c2cc(C(N)=O)[nH]n2)C1 (stereo not given)
The Percent Effect of the first is lower: -14.1% for the first, -7.08% for the second.

Going from `CCC1c2ccsc2CCN1C(=O)NCc1cc[nH]n1` (stereo not given) to `O=C1CC(c2ccccc2)c2snc(C(=O)O)c2N1` (stereo not given), the Percent Effect rises from -35% to -1.61%.

First: O=C1CC2(CCN(CC3CC3)C2)CN1c1ccc2c(c1)OCO2 (stereo not given)
Second: O=C(c1cnccn1)N1CCOCC2(CCN(C3CCOCC3)C2)C1 (stereo not given)
The Percent Effect of the first is lower: -55.4% for the first, -36.9% for the second.

Going from `Fc1cnc(N2CCOC3(CCN(Cc4ccsc4)CC3)C2)nc1` to `CC(=O)Nc1ccc(-n2ccc3nc(N4CCCC4)ncc3c2=O)cc1`, the Percent Effect rises from -18% to -9.95%.

First: COc1ccc(CC(=O)N2C[C@@H]3COC[C@]3(CN(C)C)C2)cc1
Second: COc1ccc(CNC(=O)C2(C#N)CCCC2)cc1
The Percent Effect of the first is lower: -4.41% for the first, 8.48% for the second.

First: CC1=N[C@@]2(CC[C@@H]3CN(CC(=O)N(C)C)C[C@@H]32)C(=O)N1CC(C)C
Second: CCc1noc(C(C)N(C)CC(=O)Nc2c(C)cccc2C)n1 (stereo not given)
The Percent Effect of the first is lower: -75.1% for the first, 10.3% for the second.

Compared with `COc1ccc(C(C)=O)c(OCC(=O)NC(C)c2ccc(F)cc2)c1` (stereo not given), `O=C(Cn1c(=O)n(Cc2ccco2)c2ncccc21)Nc1ccccn1` is higher in Percent Effect: -1.68% for the first, 3.73% for the second.
